Results filed as inconclusive are left out. Values without a mark were called inactive. Activity calls are given as the source filed them. Calls come from the whole dose curve; as a rule, active = well fitted inhibition curve with a large enough effect; inconclusive = small, poorly fitted or top-dose-only effect; inactive = flat fitted curve, though single readings scatter.
biological target: Glutathione peroxidase 1 (Homo sapiens) (UniProt P07203); experiment: Primary qHTS Assay for Inhibitors of Recombinant Selenoprotein Glutathione Peroxidase 1 (GPX1) (AID 1845191); details: recombinant GPX1, GR-coupled NADPH fluorescence, 15 min; series mostly up to 27.7 µM; activity, negative = inhibition: at the top concentration; note: nearly all actives have a fitted effect of over 65% in size
Sequence (P07203 whole entry, looked up): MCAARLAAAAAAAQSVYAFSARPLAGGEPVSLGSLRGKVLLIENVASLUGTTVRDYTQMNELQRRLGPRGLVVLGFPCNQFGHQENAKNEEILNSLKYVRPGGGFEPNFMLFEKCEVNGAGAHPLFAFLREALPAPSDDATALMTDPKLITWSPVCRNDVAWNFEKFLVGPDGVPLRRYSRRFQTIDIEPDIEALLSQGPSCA
Procedure, shortened: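 GR-coupled assay: compounds preincubated 30 min at room temperature with GPX1, then reaction started with CHP; final 10 nM GPX1, 1 mM GSH, 0.5 mM CHP, 0.5 mM NADPH, 100 nM GR, 0.01% BSA, pH 7.5 Tris buffer. NADPH fluorescence (340/450 nm) read at 0 and 15 min.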
% is set by controls: 0 for no effect and ±100 for the full control effect.

SMILES	outcome	activity, negative = inhibition
CCCC/C=C\CCCCCc1cc(=O)c2ccccc2n1C	inactive	–
C=C1C(=O)O[C@@H]2C[C@]3(C)[C@@H](CCC(C)=O)[C@@H]3C[C@H]12	–	-10.2% [at 48.8 µM]
CC1=C2C[C@H]3OC(=O)[C@H](O)[C@@]4(O)[C@@H](C)[C@@H](O)[C@H](O)C([C@@]2(C)[C@H](O)[C@@H](O)C1)[C@@]34C (some centres undefined)	–	0.959%
O=C(O)c1ccc(NC(=O)[C@H](CC2CCCC2)n2cnc(C(F)(F)F)c2)nc1	inactive [at 48.8 µM]	–
CC1(C(=O)O)CCCC2(C)C3CC4C5CC3(CCC12)CC45C (centres undefined)	–	-13% [at 48.8 µM]
O=C(NC/C=C/CN1CCN(c2cccc(Cl)c2Cl)CC1)c1ccc(-c2ccccn2)cc1	–	-21.3% [at 48.8 µM]
CC(=O)NC(C(=O)OC1CCC(C)(C)C2CC=C3C(=O)OCC3C12C)C(C)C (centres undefined)	–	0.0553%
CC(=O)OCC1=CCC2C(C)(C)CCCC2(C)C12CCC(C)(CC(=O)O)O2 (centres undefined)	–	-15.2%
COC(=O)C(CC1(O)c2ccccc2N2C(=O)C(C)(C)N(O)C21)n1cnc2ccccc2c1=O (centres undefined)	–	-8.36%
COc1ccc(S(=O)(=O)Nc2nc(-c3cccc([N+](=O)[O-])c3)cs2)cc1OC	–	-21.5% [at 48.8 µM]
C=CCC/C=C/C#CCCCCCCCC[C@H]1C(=O)O[C@H](C)[C@@H]1O	–	-5.39%
CCOC(=O)COc1ccc2c(c1)C[C@@H](NC[C@H](O)c1cccc(Cl)c1)CC2	–	-8.87% [at 48.8 µM]
CCCCC(=O)N1c2ccccc2NC2=C(C(=O)CCC2)C1c1ccccc1Cl (centres undefined)	inactive [at 48.8 µM]	–
C[C@H]1[C@H](C)CC[C@]2(C(=O)O)CC[C@]3(C(=O)O)C(=CCC4[C@@]5(C)CC[C@H](O[C@@H]6O[C@@H](C)[C@H](O)[C@@H](O)[C@H]6O)C(C)(C)C5CC[C@]43C)[C@H]12 (some centres undefined)	–	-1.23% [at 15.3 µM]

Reference: PubChem BioAssay (NCATS)
